Compound activity as filed in PubChem.
An excerpt weighted towards active compounds, which were near 12% of everything screened.
Arbovirus inh – arbovirus infection inhibition; arbovirus infection cell-based antiviral screen; 200,000 compounds, 0.37% hits; inhibition, % at 10 µM; AID 1251; in the data active = inhibition above about 30%
CHOP inhibitor – CHOP inhibition in unfolded protein response. CHO-K1 CHOP-promoter luciferase, tunicamycin-induced, 15-18 h. inhibition, % at 10 µM. 220,000 compounds, 3.8% hits;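 active = compounds that reduced the stress-induced luciferase reporter signal by more than about 70% of percent inhibition, limit read from the data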;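 note: 0% = tunicamycin plus vehicle and 100% = wells without tunicamycin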
Lmaj promast – Leishmania major promastigote growth inhibition; 200,000 compounds, 9% hits; Leishmania major promastigotes, resazurin fluorescence viability; inhibition, % at 10 µM; AID 1063; in the data active = inhibition above about 50%;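 note: promastigotes grown with compound for 44 hours at 28 °C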
WT yeast gro inh – growth inhibition of WT yeast, mitochondrial fusion screen | AID 1362 | inhibition, % at 10 µM | mitochondrial fusion phenotypic screen, WT strain | 190,000 compounds, 2.1% hits; in the data active = inhibition above about 58%; tested in S. cerevisiae
* marks the source's active call; other numbers are inactive results; . = not tested or not shown.

SMILES | Arbovirus inh | CHOP inhibitor | Lmaj promast | WT yeast gro inh
O=C(CCCNC(=O)/C(=C/c1ccc(F)cc1)NC(=O)c1ccccc1)OCc1ccccc1 | -5 | 10 | 3 | 4
CCOC(=O)c1c(C)[nH]c(C)c1C(=O)COC(=O)c1cccc(S(=O)(=O)N(CC)CC)c1 | 7 | 16 | 99* | -15
O=[N+]([O-])c1ccc(N2CCOCC2)cc1O | . | 11 | . | .
COc1cc(OC)c(NC(=O)c2cccc(F)c2)cc1Cl | -11 | 7 | -5 | 12
Cc1cc(S(=O)(=O)Nc2ccc3c(c2)n(C)c(=O)n3C)ccc1F | -2 | -8 | 4 | -4
CCOc1ccc(NS(=O)(=O)c2cc(NC(=O)c3cccc(C)c3)ccc2Cl)cc1 | -15 | 35 | 99* | 13
COCCn1c(COc2ccc(C)cc2)nc2ccccc21 | -10 | -7 | 19 | 6
Cc1ccc(NC(=O)CN2C(=O)NC(Cc3c[nH]c4ccccc34)C2=O)cc1S(=O)(=O)N1CCCCC1 (configuration not stated) | -10 | -7 | -7 | -7
CCCOc1ccccc1N/C(=N/c1nc(C)cc(C)n1)NC(=O)Nc1ccc(Cl)cc1 | 5 | 30 | 12 | 2
CSc1nc(C)cc(SCC(=O)Nc2ccc(Cl)cc2Cl)n1 | 0 | 87* | 3 | 2
CCCCN(CC)CCNC(=O)c1nn(-c2ccc(OC)cc2)c(=O)c2c1c1ccccc1n2C | -16 | 16 | 7 | 9
CCOC(=O)c1sc(NC(=O)CCN2CC(C)OC(C)C2)c(C(=O)OCC)c1C (configuration not stated) | -1 | 46 | -5 | 0
Fc1ccccc1-c1nc(NCc2ccccc2)c2ccccc2n1 | . | 24 | . | .
Cc1oc(-c2ccccc2)nc1C(=O)N1CCN(c2ccc(F)cc2)CC1 | 4 | -6 | -4 | 36
Cc1ccc2cc(C(c3nnnn3CC3CCCO3)N3CCc4ccccc4C3)c(=O)[nH]c2c1 (configuration not stated) | 7 | -21 | 93* | -2
Cc1cc(C)n2c(nc3ccccc32)c1C(=O)NCc1ccccc1 | -6 | 21 | 6 | 8
O=C(Nc1cccnc1)c1cccc(NC(=O)c2ccco2)c1 | -5 | 52 | 80* | 13
O=C(/C=C/c1ccc2c(c1)OCO2)Nc1ccc(Cl)cn1 | -33 | 69 | -1 | 16
CC(C)(C)c1ccccc1NC(=S)NC1CCCCC1 | 6 | 4 | 19 | 66*
CN1CCC2(CC1)Nc1nc(SCc3ccc(Cl)cc3)nn1C1=C2CN(C)CC1 | -27 | -15 | 97* | 66*
Cc1ccc(-n2c(C)cc(/C=C3\NC(=O)NC3=O)c2C)c(C)c1 | -1 | -20 | 4 | 12
Cc1cc(-c2cc(C(=O)NCc3ccccc3)on2)nc(NC2CCCC2)n1 | . | 10 | . | .
NC(=O)c1ccc(N2CCN(c3ncc(C(F)(F)F)cc3Cl)CC2)cc1 | . | 10 | . | .
CCCCNC(=O)Cc1cc(=O)[nH]c(=O)[nH]1 | 5 | 10 | -7 | -7
O=C(CCn1nc(-c2ccc(Cl)cc2)c2ccccc2c1=O)NN1CCOCC1 | . | -3 | . | .
SMILES | Arbovirus inh | CHOP inhibitor | Lmaj promast | WT yeast gro inh
COc1ccc(-c2nn(-c3ccccc3)cc2/C=N/NC(N)=S)cc1OC | -13 | -36 | 80* | -13
Cc1ccc(C(O)CN2C3=NCCN3c3ccccc32)cc1 (configuration not stated) | 2 | -14 | 96* | -6
CC1CCN(C(=O)CN(c2ccc(Cl)c(C(F)(F)F)c2)S(C)(=O)=O)CC1 | 3 | 26 | 69* | -2
N#CCCN(C(=O)COC(=O)c1ccc(CNS(=O)(=O)c2ccc(F)c(Cl)c2)cc1)c1ccc(F)cc1 | 16 | 23 | 97* | -11
O=C(CCS(=O)(=O)c1ccccc1)NC12CC3CC(CC(C3)C1)C2 | 2 | 74* | -3 | 7
CCOC(=O)C1(Cc2cccc(F)c2)CCN(CCCn2cccn2)CC1 | . | 12 | . | .
N#CCCN(Cc1ccccc1)C(=O)Nc1ccc(F)cc1 | . | -6 | . | .
COc1cc2c(cc1NC(=O)COC(=O)[C@@H](NS(=O)(=O)c1ccccc1)C(C)C)oc1ccccc12 | -8 | 51 | 99* | 17
C/C(=N\NC(=S)NC1CCCCC1)c1c(F)cccc1F | 9 | 80* | 16 | 74*
CC1(C)NC(=O)N(CCCCOc2ccc(Cl)cc2C=O)C1=O | -4 | 4 | 57* | -8
CCc1ccc(C(C)NC(=O)/C(C#N)=C\c2cn[nH]c2-c2ccccc2)cc1 (configuration not stated) | -30 | 78* | 27 | 59*
S=c1[nH]nc(CSc2nc3ccccc3s2)n1C1CCCCC1 | 21 | 87* | 7 | 17
Cc1onc(-c2ccccc2)c1C(=O)N1CCCc2ccccc21 | -6 | 11 | 98* | -4
COc1cccc(OCCNC(=O)c2cc([N+](=O)[O-])cc([N+](=O)[O-])c2)c1 | 13 | 17 | 83* | 19
COc1cc2c(cc1OC)C(c1ccc(-c3cc(Cl)ccc3Cl)o1)=NCC2 | 14 | 85* | 40 | 20
CCn1c(CSc2nc3ccccc3s2)nc2ccccc21 | -5 | 3 | 14 | 63*
O=C(c1cccc(C(F)(F)F)c1)C1CCCN(Cc2ccc(OCCO)cc2)C1 (configuration not stated) | -36 | -4 | 81* | 1
CCCc1nc(NC(=O)c2ccccc2)nc(NC(=O)c2ccccc2)n1 | . | 4 | . | .
COc1cc(/C=N/Nc2ccc3ccccc3c2)ccc1OC(=O)c1ccco1 | -28 | 37 | 88* | 53
CN(C)c1ccc(/C=C/C(=O)c2ccccc2)cc1[N+](=O)[O-] | 4 | -22 | 100* | 32
Cc1ccc(NC(=O)Cn2c(O)c(N=NC(=O)c3cc([N+](=O)[O-])ccc3O)c3ccccc32)cc1 | . | 8 | . | .
CCOc1ccccc1NC(=S)N(CCCN1CCOCC1)Cc1cn(C)c2ccccc12 | -2 | 14 | 65* | 8
CC(=C\c1ccccc1)/C=C1/SC(=S)N(CCC(=O)Nc2ccccn2)C1=O | -5 | 9 | 20 | -7
CC(OC(=O)C1CC1)C(=O)Nc1ccc([N+](=O)[O-])cc1Cl (configuration not stated) | 2 | 2 | -15 | 12
CCOC(=O)c1nc(NCc2ccccc2C)c2ccccc2n1 | 13 | 51 | 65* | 4
Cc1nccn1S(=O)(=O)c1ccc(Br)cc1Br | 5 | -15 | 86* | -39
O=C(C1=C[C@@H](c2csc3ccccc23)C[C@@H](OCc2ccc(CO)cc2)O1)N1CCN(Cc2ccc3c(c2)OCO3)CC1 | -4 | 31 | 73* | -6
COc1ccccc1OCCCC(=O)Nc1ccc([N+](=O)[O-])cc1Br | 12 | 0 | -6 | -2
COc1cccc(N=c2oc3ccc(OC)cc3cc2-c2nc3ccccc3[nH]2)c1 | -16 | -20 | 8 | 19
NC(=O)c1ccc2c(=O)n3c(-c4cccs4)csc3nc2c1 | . | 29 | . | .
